Bioassay records (PubChem)
BAZ2B block = inhibitors of human BAZ2B bromodomain. Q9UIF8. AlphaScreen BAZ2B-H3K14Ac peptide displacement. Potency, µM (doses to about 114 µM), without a hit: at the top dose activity change, negative = inhibition, actives largely listed as inhibitors. hit rate 4.4% among 360,000. AID 504333; further: on the % scale 0 is the no-effect control and ±100 the full control effect; nearly all actives have a fitted effect of over 60% in size
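AlphaScreen displacement of biotin-H3(5-23)K14Ac peptide (50 nM final) from BAZ2B (50 nM final) in PBS pH 7.4, 0.01% Tween-20; complex preformed 30 min RT, then compounds (top 110 uM) 30 min RT, beads 20 min dark.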
G9a block = inhibitors of human histone lysine methyltransferase G9a | hit rate 8.8% among 350,000 | Potency, µM (titrated, usually from 102 µM), without a hit: top-dose activity, negative = inhibition, hits mostly inhibitors | G9a H3K9 monomethylation, AlphaScreen, 2 h | Q96KQ7; further: on the % scale 0 is the no-effect control and ±100 the full control effect; nearly all actives have a fitted effect of over 75% in size
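Chemiluminescent proximity detection of H3K9 monomethylation, read after 10 min bead incubation in the dark. Reaction: 20 nM G9a, 500 nM biotin-H3K9 peptide, 20 uM SAM cofactor, 2 h, room temperature, following 15 min enzyme-compound preincubation.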
VDR inh = vitamin D3 receptor (human) inhibition; P11473; VDR-SRC2-3 peptide fluorescence polarization, 2 h; Potency, µM, without a hit: max response, negative = inhibition, usual class: inhibitors; hit rate 0.93% among 400,000; AID 504847; further: on the % scale 0 is the no-effect control and ±100 the full control effect
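Fluorescence polarization assay of small-molecule disruption of VDR binding to coregulator peptide SRC2-3. Compounds and controls pin-transferred, then read after 2 h incubation at ambient room temperature.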
JMJD2A Tudor inh = inhibitors of human JMJD2A Tudor domain | AlphaScreen JMJD2A-Tudor / H3K4me3 peptide binding | Potency, µM (highest dose often 114 µM), for inactives: at the top dose activity change, negative = inhibition, hits mostly inhibitors | hit rate 4.4% among 390,000 | AID 504339; further: on the % scale 0 is the no-effect control and ±100 the full control effect; nearly all actives have a fitted effect of over 50% in size
HP1b binding inh = inhibitors of HP1-beta chromodomain binding to methylated histone tails | AlphaScreen HP1-beta / biotin-H3K9me3 peptide binding | Potency, µM (doses to about 114 µM), for the others: top-dose activity change, negative = inhibition, hits mostly inhibitors | hit rate 0.56% among 390,000 | AID 540317; further: nearly all actives have a fitted effect of over 70% in size
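AlphaScreen: HP1-beta (50 nM) preformed 30 min with biotin-H3(1-18)K9me3 peptide (50 nM) in PBS pH 7.4, 0.01% Tween-20. Compound added for 30 min at RT, then streptavidin donor/nickel chelate acceptor beads (10 ug/mL) for 30 min.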
PLK1 PBD inh = blocks phosphopeptide binding to human PLK1 polo-box domain. P53350. Plk1 PBD binding of FITC phosphopeptide, fluorescence polarization. Potency, µM, inactives show max response, negative = inhibition, hits mostly inhibitors. hit rate 2.8% among 360,000. AID 720504; further: series mostly up to about 57 µM; on the % scale 0 is the no-effect control and ±100 the full control effect; nearly all actives have a fitted effect of over 65% in size
* = called active by the depositor; ? = inconclusive; · = no result shown; [ ] = dose if it differs, or a comment. Hits are enriched below; roughly 11% of the tested compounds scored in any of these assays. The call rests on the fitted dose curve; in most records, active means well fitted curve in the direction sought with a large enough effect; inconclusive means small, poorly fitted or top-dose-only effect, or another doubt; inactive means no such curve, though single readings can be large; an effect the other way counts as inactive or inconclusive. Potency means the concentration at half of the fitted maximal effect.

SMILES | BAZ2B block | G9a block | VDR inh | JMJD2A Tudor inh | HP1b binding inh | PLK1 PBD inh
Cc1ccc(C)c(S(=O)(=O)c2cn(Cc3ccccc3)c3cc(N4CCCC4)c(F)cc3c2=O)c1 | 10% | 6%[59 µM] | 10% | -3% | 82% | ·
Cc1oc2ncn(CC(C)C)c(=O)c2c1C(=O)N(Cc1ccccc1)C(C)C | 8%[57.1 µM] | -24%[59 µM] | 8% | -7% | 14% | ·
COc1ccc(NC(=O)/C(Cl)=C(/Cl)S(=O)(=O)Cc2ccccc2)cn1 | -2% | ? | 35µM* | -20% | 37% | 5.3µM*
CCCOc1ccc(CNCCCOCC)cc1OC | -36% | -31% | 10% | 0.79µM* | ? | -3%
Cc1ccc(NC(=O)C2CCC(CNS(=O)(=O)c3cccc4nsnc34)CC2)c(Cl)c1 (stereo not drawn) | -2% | -4%[59 µM] | -3% | 4% | 36% | ·
Cn1c(N)c(C(=O)COC(=O)c2cc(-c3ccco3)nc3ccccc23)c(=O)n(C)c1=O | -26% | 7.9µM* | 3% | 56µM* | ? | ?
CCC(c1nnc(SCc2nc3ccccc3s2)n1Cc1ccccc1)N(C)C (stereo not drawn) | -26% | 50µM* | 13% | -28% | 17% | -3%
CCCCC/C=C\C/C=C\C/C=C\CCCCCCC(=O)NCCc1ccc(O)c(O)c1 | · | · | 15% | · | · | ·
CC(C)C[C@@H](CC(=O)N[C@@H](CCC(=O)O)CC(=O)O)NC(=O)[C@@H]1CCCC[C@H]1NC(=O)C[C@H](CCCN)NC(=O)C[C@H](CO)NC(=O)[C@@H]1CNCC[C@H]1N | · | · | 4% | · | · | ·
CCCN(C(=O)c1ccc2c(=O)n3c(nc2c1)CCCCC3)c1cccc(Cl)c1 | -3% | -4%[59 µM] | -7% | -23% | 5% | ·
COc1ccc(/C=C2\SC(=O)N(CCNC(=O)C3CCN(S(=O)(=O)c4cccs4)CC3)C2=O)cc1 | 3% | -4%[59 µM] | -13% | -13% | 3% | -6%
CN(C)CCCNC(=S)Nc1ccc(-c2ccccc2)cc1 | -8% | · | -1% | -7%[11.4 µM] | 44% | -7%
CCS(=O)(=O)C1=NSC2=NC(=O)/C(=C\c3ccc(OS(=O)(=O)c4ccccc4)c(OC)c3)C(=N)N21 | 50µM* | 40µM* | 50µM* | 56µM* | -5%[57 µM] | 27µM*
CN(C)c1ccc(N/C(N)=N/c2nc(C(F)(F)F)cc(C(F)(F)F)n2)cc1 | ? | 13µM* | ? | -26% | -17% | -14%
CCOC(=O)C1CCCN(C(=O)C2CCN(c3nnc(C)c4c(C)n(-c5ccccc5)nc34)CC2)C1 (stereo not drawn) | -28% | -20%[59 µM] | -4% | -19% | 29% | ·
Cc1cc(O)c(/C=N/Nc2ccc(Cl)cc2)c(=O)o1 | 2%[57.1 µM] | 8.9µM* | -17% | ? | -14% | -6%
O=C(COC(=O)c1ccc(Cl)cc1O)Nc1cccnc1Cl | 0% | 50µM* | 2% | -6% | 12% | -13%
CCn1cc(CNC(=O)CC2C(=O)NCCN2CC(c2ccccc2)c2ccccc2)cn1 (stereo not drawn) | -5% | · | 5% | -23% | 48% | -16%
NC(=O)c1ccc(NC(=O)CSc2nncn2-c2ccccc2)cc1 | -2% | 22µM* | -11% | -6% | 22% | -14%
Cc1nn(CC(=O)N2CCC(C(N)=O)CC2)c(=O)c2nn(-c3ccccc3)c(C)c12 | -11% | 11% | 10% | -14% | 1% | ?
Cc1n[nH]c(=O)nc1NCCc1ccccc1 | -5% | 89µM* | -10% | 21% | 16% | -18%
Cc1ccc(NC(=O)Cn2c(-c3nonc3N)nc3ccccc32)cc1Cl | -3% | 0%[59 µM] | -8% | -12% | 41% | ·
COCCNCCCCOc1ccccc1-c1ccccc1 | 56µM* | 7.1µM* | 15% | 3.2µM* | ? | -3%
COc1ccc2cc(CO)n(C)c2c1 | ? | 8%[0.501 µM] | -16% | ? | -5% | -16%
Nc1ccccc1C(=O)NN=Cc1cccc([N+](=O)[O-])c1 | · | · | · | · | · | 2%
SMILES | BAZ2B block | G9a block | VDR inh | JMJD2A Tudor inh | HP1b binding inh | PLK1 PBD inh
COc1ccc(OC)c(S(=O)(=O)N2CCC(C(=O)NCc3ccc4c(c3)OCO4)CC2)c1 | -26% | 9% | -20% | -4% | 17% | -6%
COc1ccc(N2CC(C(=O)Nc3nnc(SCC(=O)NC4CCCC4)s3)CC2=O)cc1 (stereo not drawn) | -13% | 32µM* | ? | ? | 15% | ?
COc1ccccc1NC(=O)CSc1nc2c(oc3ccccc32)c(=O)n1-c1ccccc1F | -4% | -4%[59 µM] | 6% | -22% | 4% | ·
CC(C)NS(=O)(=O)c1ccc(NC(=O)C2CC3C=CC2C3)cc1 (stereo not drawn) | 5% | 100%[59 µM] | 3% | 14% | 28% | 2%
CCOC(=O)c1[nH]c(C)c(/C(O)=C2\C(=O)C(=O)N(CCN3CCOCC3)C2c2ccco2)c1C (stereo not drawn) | ? | 40µM* | 29% | -14% | 20% | -7%
O=C(O)C1Nc2ccccc2C2C=CCC12 (stereo not drawn) | · | · | ? | 3.5µM* | 11µM* | ·
CCOc1ccc2nc(N3CCCC(C(=O)NCCc4ccc(OC)cc4OC)C3)sc2c1 (stereo not drawn) | -30% | -4%[59 µM] | 5% | -16% | 44% | ·
Cc1ccc(NC(=O)C(Cc2c[nH]c3ccccc23)NC(=O)OCC(C)C)cc1 (stereo not drawn) | -36% | -26%[59 µM] | -15% | -35% | 0% | ·
COc1cc(-c2nnc3sc(Cc4ccccc4)nn23)cc(OC)c1OC | -30% | 35µM* | -16% | ? | ? | 27µM*
Cc1sc(N/N=C/c2cccs2)nc1-c1ccccc1 | -27% | 45µM* | ? | 25µM* | ? | ?
CNC(=O)CN1C(=O)c2cccc3cccc1c23 | 11% | 12%[12.7 µM] | 0% | 3% | 24% | 5%
O=C1CCCC(O)=C1C(C#Cc1ccccc1)C1=C(O)CCCC1=O | 0% | 0.89µM* | ? | 16µM* | ? | 2.4µM*
Cc1ccc(Cl)cc1N1CCN(S(=O)(=O)c2c(C(=O)N3CCOCC3)c(C)n(C)c2C)CC1 | ? | -2%[59 µM] | -1% | -34% | 4% | -12%
COc1cccc(CNCC(=O)N2C(C)CCCC2C)c1 (stereo not drawn) | 50µM* | 13µM* | 9% | 3.5µM* | ? | -5%
Oc1c(Br)cc(C=Nc2ccc3nc(-c4ccccc4)[nH]c3c2)c(O)c1Br | 40µM* | 28µM* | -2% | ? | -16% | -30%
Cc1ccc(C(=O)C[n+]2ccc(Cc3ccccc3)cc2)cc1 | -14% | 45µM* | 4% | 0% | 33% | -8%
CN(C)c1ccc(NC(=O)/C=C/c2c(Cl)cccc2Cl)cc1 | ? | 1.8µM* | -12% | -34% | ? | 3%
CCOc1ccc(-c2nonc2NC(=O)c2ccc(C)cc2)cc1OCC | 0% | -2%[59 µM] | 0% | -14% | 20% | ·
CC(=O)c1cccc(S(=O)(=O)NCCc2csc3nc(-c4ccc(F)cc4)nn23)c1 | -12% | -30%[59 µM] | 1% | -22% | -9% | ·
Cc1nnc(NC(=O)C2c3ccccc3Oc3ccccc32)s1 | 1% | 11µM* | ? | -14% | ? | 21µM*
COc1cc(CN2CCNC(=O)C2CC(=O)NCCCN2CCOCC2)cc(OC)c1 (stereo not drawn) | -13% | ? | -5% | -6% | 29% | -2%
COc1cccc(C=O)c1OCCCOc1cccc2cccnc12 | -17% | · | -8% | -6% | 40% | -5%
O=C(COC(=O)C1C2CC3OC(=O)C1C3C2)Nc1ccc(F)cc1 (stereo not drawn) | -15% | -6% | 11% | -8% | 53% | -1%
CCNC(=O)C1CCCN(C(=O)c2ccccc2OC(F)(F)F)CC1 (stereo not drawn) | · | · | · | · | · | 3%
COc1ccc(NC(C)(C)c2nnnn2-c2c(C)cccc2C)cc1 | ? | · | 7% | -31% | -4% | -1%
